This is an account of results in PubChem BioAssay (NCI).

Among the test systems are DU-145 prostate; K-562 leukemia; MALME-3M melanoma; MDA-MB-231 breast; RXF 393 renal; SF-268 CNS; SF-295 CNS; SF-539 CNS; UACC-257 melanoma; M14 melanoma; HCT-15 colon; HT29 colon; SNB-75 CNS; SNB-19 CNS; U251 CNS; PC-3 prostate; SK-MEL-5 melanoma; UACC-62 melanoma; LOX IMVI melanoma; SK-MEL-28 melanoma.
Common to all, as to test: NCI-60 one-dose screen, 48 h (100 = growth as untreated, 0 = no growth, -100 = all killed)
What all share (details): 10 µM unless noted

This is part of a sample that, as a whole, favours compounds with a hit. Of some 83,000 tested, about 20% had one in any assay.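 Interpretation: 100, growth as untreated; towards 0, rising growth inhibition; 0, no net growth; 0 to -100, cell death. Compounds scoring below 10 were considered active.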 A number with no mark means an inactive call. The source made the active and inactive calls.

Take `COc1ccc(/C=C2\N=C(Nc3ccccc3)N(NC(=O)c3ccccn3)C2=O)cc1`: the growth with DU-145 prostate is 109%; with K-562 leukemia, 81.1%; in the assay with MALME-3M melanoma, 105%; in the assay on MDA-MB-231 breast it was 94.6%; in the assay with RXF 393 renal, 95.8%; with SF-268 CNS it was 101%. Moreover, the growth is 98.2% with SF-295 CNS; 98.3% in the assay on SF-539 CNS; 108% with UACC-257 melanoma; 101% with M14 melanoma; 91.6% with HCT-15 colon; 112% in the assay with HT29 colon. Also, the growth in the assay on SNB-75 CNS is 72.4%; in the assay with SNB-19 CNS, 87.2%; in the assay with U251 CNS it was 95.8%; in the assay with PC-3 prostate, 101%; in the assay on SK-MEL-5 melanoma, 93.4%; in the assay with UACC-62 melanoma it was 86.2%. For the same molecule, the figures for the growth in the assay with LOX IMVI melanoma and in the assay on SK-MEL-28 melanoma were 95.5% and 102%, respectively.
For `CC1(C)CC[C@]2(C(=O)OC(=O)[C@]34CCC(C)(C)C[C@@H]3C3=CC[C@@H]5[C@@]6(C)CCC(=O)C(C)(C)[C@@H]6CC[C@@]5(C)[C@]3(C)CC4)CC[C@]3(C)C(=CC[C@@H]4[C@@]5(C)CCC(=O)C(C)(C)[C@@H]5CC[C@]43C)[C@H]2C1`, the growth in the assay on DU-145 prostate was 77.4% [100 µM]; in the assay with K-562 leukemia, 36.4% [100 µM]; in the assay with MALME-3M melanoma, 81.2% [100 µM]; in the assay with MDA-MB-231 breast it was 45.7% [100 µM]; in the assay on RXF 393 renal it was 62.6% [100 µM]; in the assay with SF-268 CNS, 63.4% [100 µM]. In addition, the growth in the assay on SF-295 CNS is 76.5% [100 µM]; in the assay with SF-539 CNS, 61.6% [100 µM]; in the assay with UACC-257 melanoma it was 69% [100 µM]; in the assay with M14 melanoma, 77.9% [100 µM]; in the assay with HCT-15 colon it was 73.6% [100 µM]; in the assay on HT29 colon it was 44.8% [100 µM]. The growth in the assay with SNB-75 CNS is 15.8% [100 µM]; in the assay with SNB-19 CNS, 62.8% [100 µM]; in the assay on U251 CNS, 64.6% [100 µM]; with PC-3 prostate, 36.6% [100 µM]; with SK-MEL-5 melanoma, 25% [100 µM]; with UACC-62 melanoma it was 49.9% [100 µM]. Besides, the growth with LOX IMVI melanoma is 64.6% [100 µM]; in the assay on SK-MEL-28 melanoma, 81.7% [100 µM].
Take `CCOC(=O)c1cnc2ccc(Br)cc2c1Nc1cccc(S(N)(=O)=O)c1`: the growth in the assay on DU-145 prostate was 103%; with K-562 leukemia, 90.7%; in the assay with MALME-3M melanoma, 101%; in the assay on MDA-MB-231 breast, 89.9%; in the assay on RXF 393 renal, 90.8%; in the assay on SF-268 CNS, 88.1%. Also, the growth in the assay with SF-295 CNS is 95.5%; in the assay with SF-539 CNS, 99%; with UACC-257 melanoma, 105%; in the assay on M14 melanoma it was 110%; in the assay with HCT-15 colon it was 90.8%; with HT29 colon, 107%. Besides, the growth is 80.6% with SNB-75 CNS; 88% in the assay with SNB-19 CNS; 91.9% in the assay on U251 CNS; 94.5% in the assay on PC-3 prostate; 89.1% in the assay on SK-MEL-5 melanoma; 103% in the assay with UACC-62 melanoma. The results for the growth in the assay on LOX IMVI melanoma and in the assay with SK-MEL-28 melanoma were 101% and 109%, respectively.
Turning to `N#Cc1c(Cl)nc(SCC2CO2)nc1-c1ccccc1` (stereo not given), the growth in the assay with DU-145 prostate was 123%; with K-562 leukemia, 128%; in the assay with MALME-3M melanoma, 85.1%; with MDA-MB-231 breast, 118%; in the assay on RXF 393 renal it was 101%; in the assay on SF-268 CNS, 116%. For the same molecule, the growth with SF-295 CNS was 117%; with SF-539 CNS it was 105%; in the assay with UACC-257 melanoma, 39.9%; in the assay with M14 melanoma, 98.5%; with HCT-15 colon it was 110%; with HT29 colon it was 111%. For the same molecule, the growth is 95.6% in the assay on SNB-75 CNS; 106% with SNB-19 CNS; 104% with U251 CNS; 110% with PC-3 prostate; 107% in the assay on SK-MEL-5 melanoma; 107% in the assay with UACC-62 melanoma. Besides, the figures for the growth in the assay with LOX IMVI melanoma and with SK-MEL-28 melanoma were 98.4% and 114%, respectively.
For `C[C@H]1[C@H](C)CC[C@]2(C(=O)N3CCN(C)CC3)CC[C@]3(C)C(=CC[C@@H]4[C@@]5(C)C/C(=C/c6ccco6)C(=O)C(C)(C)[C@@H]5CC[C@]43C)[C@H]12`, the growth with DU-145 prostate was 50.4% [100 µM]; with K-562 leukemia, 28.2% [100 µM]; with MALME-3M melanoma, 45.7% [100 µM]; in the assay with MDA-MB-231 breast, 15.6% [100 µM]; with RXF 393 renal, 55.1% [100 µM]; in the assay with SF-268 CNS, 50.3% [100 µM]. Besides, the growth is 29.8% [100 µM] with SF-295 CNS; 46.2% [100 µM] in the assay on SF-539 CNS; 22.5% [100 µM] in the assay with UACC-257 melanoma; 48.8% [100 µM] in the assay on M14 melanoma; 32.5% [100 µM] with HCT-15 colon; 26.3% [100 µM] in the assay on HT29 colon. For the same molecule, the growth was 62.3% [100 µM] in the assay with SNB-75 CNS; 47.7% [100 µM] with SNB-19 CNS; 17.4% [100 µM] in the assay on U251 CNS; 29.9% [100 µM] in the assay on PC-3 prostate; -46.8% [100 µM] (active) in the assay on SK-MEL-5 melanoma; 32.8% [100 µM] in the assay on UACC-62 melanoma. Moreover, the growth with LOX IMVI melanoma was -6.24% [100 µM] (active); in the assay on SK-MEL-28 melanoma, 35% [100 µM].
Regarding `CC(C)(C)c1cc(C(=O)N2CCC(C(=O)NCCN)CC2)cc(C(C)(C)C)c1`, the growth in the assay with DU-145 prostate was 116%; in the assay on K-562 leukemia it was 103%; with MALME-3M melanoma, 95%; in the assay with MDA-MB-231 breast it was 90.9%; in the assay on RXF 393 renal, 98.5%; with SF-268 CNS, 97.8%. Moreover, the growth is 101% in the assay on SF-295 CNS; 98.4% in the assay on SF-539 CNS; 81% in the assay on UACC-257 melanoma; 113% with M14 melanoma; 103% in the assay with HCT-15 colon; 80.5% with HT29 colon. Besides, the growth in the assay with SNB-75 CNS is 79.4%; in the assay on SNB-19 CNS it was 88%; in the assay on U251 CNS, 88.2%; in the assay on PC-3 prostate it was 92.5%; in the assay with SK-MEL-5 melanoma, 95.4%; in the assay on UACC-62 melanoma, 89.3%. The growth is 99.6% with LOX IMVI melanoma and 101% in the assay with SK-MEL-28 melanoma.
With `O=C(NCc1ccccc1)C(Cl)Cl`, the growth was 110% with DU-145 prostate; 108% with K-562 leukemia; 101% in the assay on MALME-3M melanoma; 102% in the assay on MDA-MB-231 breast; 107% with RXF 393 renal; 99.7% with SF-268 CNS. Also, the growth was 95.7% in the assay on SF-295 CNS; 97.4% with SF-539 CNS; 102% with UACC-257 melanoma; 101% in the assay on M14 melanoma; 98.2% with HCT-15 colon; 99.2% with HT29 colon. Also, the growth in the assay on SNB-75 CNS was 102%; with SNB-19 CNS, 96.7%; in the assay on U251 CNS it was 99.4%; with PC-3 prostate, 101%; in the assay with SK-MEL-5 melanoma it was 101%; with UACC-62 melanoma, 93.1%. Further, the growth with LOX IMVI melanoma is 101%; in the assay with SK-MEL-28 melanoma it was 96.1%.
